{"source": "PubChem BioAssay AID1076", "about": "(NMMLSC, 2008)", "note": "The source made the active and inactive calls.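 Rule for the calls: active = cell event count below 40, meaning activity score above 60 where score is 100 minus count; inactive = the rest.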", "data": [{"assay": "cytotoxicity in LNCaP prostate cells – cell-based, cell event count, single point, cytotoxicity control for prostate differentiation activator project, confirmation (AID 1076);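 note: counts scatter-gated live cells after medium removal discards detached dead cells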", "conditions": "LNCaP cell loss, flow cytometry event count, 4 d; at 100 µM; stronger effect = lower value", "values": [{"smiles": "O=C(Cn1c(=O)[nH]c2ccsc2c1=O)NC1CCCCCC1", "cell event count": "120 (inactive)"}, {"smiles": "CCN(CC)CCNC(=O)c1nn(-c2ccc(C)cc2)c(=O)c2c1c1ccccc1n2C", "cell event count": "18 (inactive)"}, {"smiles": "CCOC(=O)C1=C(C)Nc2nc(SC)nn2C1c1ccc(C(=O)OC)cc1", "note": "(stereo not drawn)", "cell event count": "326 (inactive)"}, {"smiles": "CCc1ccc(-c2nc(CN3CCC(C(=O)N4CCN(c5ccccc5)CC4)CC3)c(C)o2)cc1", "cell event count": "9 (inactive)"}, {"smiles": "Cc1cccc(OCCn2c(=O)n(C)c3ccccc32)c1", "cell event count": "15 (inactive)"}, {"smiles": "CCOC(=O)N1CCC(NC(=O)c2cc3c(-c4ccccc4F)nn(C)c3s2)CC1", "cell event count": "60 (inactive)"}]}, {"assay": "cytotoxicity in LNCaP prostate cells – cell-based, cell event count, single point, cytotoxicity control for prostate differentiation activator project, confirmation (AID 1076)", "conditions": "LNCaP cell loss, flow cytometry event count, 4 d; event count; at 10 µM; stronger effect = lower value", "values": [{"smiles": "CCn1c(=O)cc(SCC(=O)N2CCN(C3CCCCC3)CC2)c2ccccc21", "cell event count": 402}, {"smiles": "CCN(CC)CC(=O)Nc1ccc(-c2nc3cc(NC(=O)CN(CC)CC)ccc3o2)cc1", "cell event count": 140}, {"smiles": "CCOc1ccc(-c2cc(C(=O)NCCCN3CCN(CC)CC3)c3ccccc3n2)cc1", "cell event count": 156}, {"smiles": "COCCn1c(=O)[nH]c2cc(C(=O)NCCCN3CCN(c4ccc(F)cc4)CC3)ccc2c1=O", "cell event count": 194}, {"smiles": "Cc1onc(-c2ccccc2Cl)c1C(=O)N(C)C1CCCCC1", "cell event count": 188}, {"smiles": "Cc1ccc(C)c2[nH]c(=O)c(CN(CCN3CCCC3)C(=O)Nc3cccc(Cl)c3)cc12", "cell event count": 97}, {"smiles": "Cc1cc(C)c2c(=O)n(CC(=O)NCCCN3CCN(c4ccccc4F)CC3)sc2n1", "cell event count": 216}, {"smiles": "O=C(c1ccc(COCC(F)(F)F)o1)N1CCCCCC1", "cell event count": 104}, {"smiles": "CCc1nnc(NC(=O)CSc2nc3ccccc3s2)s1", "cell event count": 142}, {"smiles": "Cc1cc(N2CCC(N(C)C3CCCC3)CC2)nc2cc(O)ccc12", "cell event count": 196}, {"smiles": "Cc1nn(Cc2ccc(F)cc2)c(C)c1NC(=O)c1cc(-c2ccc3c(c2)OCO3)on1", "cell event count": 276}, {"smiles": "O=C1c2ccccc2C(Nc2ccc3c(c2)OCO3)N1Cc1ccc2c(c1)OCO2", "note": "(stereo not drawn)", "cell event count": 189}, {"smiles": "Nc1cccc2cnccc12", "cell event count": 168}, {"smiles": "COc1ccc(Cl)c(N2CCN(CCCNC(=O)Nc3ccc(C)cc3)CC2)c1", "cell event count": 128}, {"smiles": "COc1ccc(-c2cc3c(=O)n(CC(=O)NC4CCN(Cc5ccccc5)CC4)ncn3n2)cc1", "cell event count": 257}, {"smiles": "Cc1cccc(-c2nc(CN3CCCC(C(=O)NC4CCC(C)CC4)C3)c(C)o2)c1", "note": "(stereo not drawn)", "cell event count": 138}, {"smiles": "COc1ccc(Nc2nc(N)nc(CN3CCC(Cc4ccccc4)CC3)n2)cc1", "cell event count": 7.5}, {"smiles": "Cc1cc(N2CCN(C)CC2)nc2ccc(NC(=O)c3ccc4c(c3)OCO4)cc12", "cell event count": 278}, {"smiles": "O=c1cc(-c2ccccc2)[nH]c2ccccc12", "cell event count": 76}, {"smiles": "CC1CCCCN1CCNC(=O)c1ccc2c(=O)n(CCc3ccccc3)c(=O)[nH]c2c1", "note": "(stereo not drawn)", "cell event count": 184}, {"smiles": "CCOC(=O)c1c(-c2ccc(C)o2)csc1NC(=O)CN1CCN(CC)CC1", "cell event count": 170}, {"smiles": "CCc1ccc(-c2nc(CN3CCCC(C(=O)NCCc4ccc(OC)c(OC)c4)C3)c(C)o2)cc1", "note": "(stereo not drawn)", "cell event count": 144}, {"smiles": "COc1cc(C(=O)NCc2nnc(SCC(=O)NCc3ccccc3)o2)cc(OC)c1OC", "cell event count": 134}, {"smiles": "COc1ccc(-c2cc(C(F)(F)F)nc(N3CCN(c4ccc(F)cc4)CC3)n2)cc1OC", "cell event count": 96}, {"smiles": "O=C(CSc1nc2sc3c(c2c(=O)n1-c1ccccc1)CCCC3)NCc1ccco1", "cell event count": 104}, {"smiles": "O=C(CCn1c(=O)oc2ccccc21)NCCCN1CCN(c2ccc(F)cc2)CC1", "cell event count": 127}, {"smiles": "Cc1cccc(N2CCN(C(=O)CCNC(=O)Cn3ccc4ccccc4c3=O)CC2)c1C", "cell event count": 246}, {"smiles": "Cn1c(C(=O)NCCCN2CCN(c3cccc(Cl)c3)CC2)cc2c(=O)n(C)c3ccccc3c21", "cell event count": 251}, {"smiles": "Cc1ccccc1OCc1nc(-c2ccc(NC(=O)c3ccc4c(c3)OCO4)cc2)no1", "cell event count": 154}, {"smiles": "CCn1c(=O)cc(SCC(=O)NCCN2CCN(Cc3ccccc3)CC2)c2ccccc21", "cell event count": 356}, {"smiles": "O=S(=O)(Nc1cccc2ncccc12)c1cccs1", "cell event count": 78.5}, {"smiles": "O=C(Cn1c(=O)[nH]c2ccsc2c1=O)NC1CCCCCC1", "cell event count": 118}, {"smiles": "CCN(CC)CCNC(=O)c1nn(-c2ccc(C)cc2)c(=O)c2c1c1ccccc1n2C", "cell event count": 136}, {"smiles": "CCOC(=O)C1=C(C)Nc2nc(SC)nn2C1c1ccc(C(=O)OC)cc1", "note": "(stereo not drawn)", "cell event count": 178}, {"smiles": "CCc1ccc(-c2nc(CN3CCC(C(=O)N4CCN(c5ccccc5)CC4)CC3)c(C)o2)cc1", "cell event count": 254}, {"smiles": "Cc1cccc(OCCn2c(=O)n(C)c3ccccc32)c1", "cell event count": 136}, {"smiles": "CCOC(=O)N1CCC(NC(=O)c2cc3c(-c4ccccc4F)nn(C)c3s2)CC1", "cell event count": 148}]}]}
